Test results reported in PubChem BioAssay AID1159580 (chemical genetic matrix, 2015).
Hit rate of the full screen: of about 5,500 compounds, about 2,000 (36%) were called active. Another 18% or so got no clear call; they are omitted. No stated cut-off is given here; in the data, active means normalized growth mostly below about 0.91 (no sharp cut-off); inconclusive means no clear call, values can overlap the other calls; inactive means mostly above about 0.92. The list shows a part of the results.

Test: chemical genetic growth profiling, strain panel (AID 1159580);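 further: tested at 20 µM; growth read once vehicle control cultures reached saturation at 30 °C; 1 = growth at the plate median or of vehicle wells; lower values mean less growth of the strain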
Settings: growth OD

Measured: normalized growth

NC(=O)NCCCC(N)C(=O)O (configuration not stated)
inactive: S. cerevisiae deletion strains, locus YJR075W, strain HOC1, active compounds read low 1.03 | S. cerevisiae deletion strains, locus YKL009W, strain mrt4, active compounds read low 0.984 | S. cerevisiae deletion strains, locus YKL068W, active compounds read low 0.999 | S. cerevisiae deletion strains, locus YKL085W, strain MDH1 (second series), active compounds read low 1 | S. cerevisiae deletion strains, locus YKL085W, strain MDH1, active compounds read low 1 | S. cerevisiae deletion strains, locus YKL160W, strain elf1, active compounds read low 0.979 | S. cerevisiae deletion strains, locus YKL190W, strain CNB1, active compounds read low 1.02 | S. cerevisiae deletion strains, locus YKR001C, strain vps1, active compounds read low 1 | S. cerevisiae deletion strains, locus YKR026C, strain gcn3, active compounds read low 1 | S. cerevisiae deletion strains, locus YKR091W, strain srl3, active compounds read low 0.997 | S. cerevisiae deletion strains, locus YLL001W, strain dnm1, active compounds read low 1 | S. cerevisiae deletion strains, locus YLL026W, active compounds read low 1.01 | S. cerevisiae deletion strains, locus YLL041C, strain sdh2, active compounds read low 0.987 | S. cerevisiae deletion strains, locus YLR027C, strain aat2, active compounds read low 0.996 | S. cerevisiae deletion strains, locus YLR039C, strain RIC1, active compounds read low 1.03 | S. cerevisiae deletion strains, locus YLR058C, strain SHM2, active compounds read low 1.02 | S. cerevisiae deletion strains, locus YLR102C, strain apc9, active compounds read low 0.997 | S. cerevisiae deletion strains, locus YLR113W, strain HOG1, active compounds read low 1.02 | S. cerevisiae deletion strains, locus YLR221C, strain rsa3, active compounds read low 0.971 | S. cerevisiae deletion strains, locus YLR258W, strain gsy2, active compounds read low 1.03 | S. cerevisiae deletion strains, locus YLR262C, strain YPT6 (second series), active compounds read low 1 | S. cerevisiae deletion strains, locus YLR262C, strain YPT6, active compounds read low 1.04 | S. cerevisiae deletion strains, locus YLR268W, strain sec22, active compounds read low 0.989 | S. cerevisiae deletion strains, locus YLR320W, strain mms22, active compounds read low 1.03 | S. cerevisiae deletion strains, locus YLR330W, strain CHS5, active compounds read low 1.01 | S. cerevisiae deletion strains, locus YLR342W, strain FKS1 (second series), active compounds read low 1.01 | S. cerevisiae deletion strains, locus YLR342W, strain FKS1, active compounds read low 1.01 | S. cerevisiae deletion strains, locus YLR357W, strain rsc2, active compounds read low 1.01 | S. cerevisiae deletion strains, locus YLR370C, strain arc18, active compounds read low 0.987 | S. cerevisiae deletion strains, locus YLR371W, strain rom2, active compounds read low 0.995 | S. cerevisiae deletion strains, locus YLR384C, strain iki3, active compounds read low 1 | S. cerevisiae deletion strains, locus YLR418C, strain cdc73, active compounds read low 0.989 | S. cerevisiae deletion strains, locus YML016C, strain PPZ1, active compounds read low 1.02 | S. cerevisiae deletion strains, locus YML032C, strain rad52, active compounds read low 0.999 | S. cerevisiae deletion strains, locus YML120C, strain ndi1, active compounds read low 0.962 | S. cerevisiae deletion strains, locus YML124C, strain tub3, active compounds read low 0.989 | S. cerevisiae deletion strains, locus YMR058W, strain fet3, active compounds read low 0.983 | S. cerevisiae deletion strains, locus YMR078C, strain ctf18, active compounds read low 0.992 | S. cerevisiae deletion strains, locus YMR125W, strain sto1, active compounds read low 1.01 | S. cerevisiae deletion strains, locus YMR129W, active compounds read low 0.991 | S. cerevisiae deletion strains, locus YMR205C, strain PFK2, active compounds read low 1.05 | S. cerevisiae deletion strains, locus YMR223W, strain ubp8, active compounds read low 0.998 | S. cerevisiae deletion strains, locus YMR231W, strain pep5, active compounds read low 1.01 | S. cerevisiae deletion strains, locus YMR263W, strain SAP30, active compounds read low 1.02 | S. cerevisiae deletion strains, locus YMR307W, strain GAS1, active compounds read low 1.02 | S. cerevisiae deletion strains, locus YNL067W, strain RPL9B, active compounds read low 1.04 | S. cerevisiae deletion strains, locus YNL071W, strain lat1, active compounds read low 0.999 | S. cerevisiae deletion strains, locus YNL128W, strain TEP1, active compounds read low 1.04 | S. cerevisiae deletion strains, locus YNL153C, strain GIM3, active compounds read low 1.02 | S. cerevisiae deletion strains, locus YNL183C, strain NPR1, active compounds read low 0.963 | S. cerevisiae deletion strains, locus YNL209W, strain ssb2, active compounds read low 1 | S. cerevisiae deletion strains, locus YNL233W, strain BNI4, active compounds read low 1.02 | S. cerevisiae deletion strains, locus YNL248C, strain rpa49, active compounds read low 0.941 | S. cerevisiae deletion strains, locus YNL250W, strain rad50, active compounds read low 1 | S. cerevisiae deletion strains, locus YNL271C, strain bni1, active compounds read low 0.992 | S. cerevisiae deletion strains, locus YNL298W, strain CLA4, active compounds read low 1.01 | S. cerevisiae deletion strains, locus YNL307C, strain MCK1, active compounds read low 0.981 | S. cerevisiae deletion strains, locus YNL322C, strain KRE1 (second series), active compounds read low 0.988 | S. cerevisiae deletion strains, locus YNL322C, strain KRE1, active compounds read low 1.02 | S. cerevisiae deletion strains, locus YNR049C, strain mso1, active compounds read low 1 | S. cerevisiae deletion strains, locus YNR052C, strain pop2, active compounds read low 1 | S. cerevisiae deletion strains, locus YOL006C, strain TOP1, active compounds read low 1.04 | S. cerevisiae deletion strains, locus YOL012C, strain htz1 1.42 | S. cerevisiae deletion strains, locus YOL147C, strain pex11, active compounds read low 0.994 | S. cerevisiae deletion strains, locus YOR001W, strain rrp6, active compounds read low 0.958 | S. cerevisiae deletion strains, locus YOR061W, strain CKA2, active compounds read low 1.03 | S. cerevisiae deletion strains, locus YOR069W, strain VPS5, active compounds read low 1.01 | S. cerevisiae deletion strains, locus YOR070C, strain gyp1, active compounds read low 0.999 | S. cerevisiae deletion strains, locus YOR080W, strain dia2, active compounds read low 1.01 | S. cerevisiae deletion strains, locus YOR083W, strain WHI5, active compounds read low 0.958 | S. cerevisiae deletion strains, locus YOR106W, strain vam3, active compounds read low 0.978 | S. cerevisiae deletion strains, locus YOR136W, strain idh2, active compounds read low 0.988 | S. cerevisiae deletion strains, locus YOR144C, strain elg1, active compounds read low 0.993 | S. cerevisiae deletion strains, locus YOR184W, strain ser1, active compounds read low 0.99 | S. cerevisiae deletion strains, locus YOR231W, strain MKK1, active compounds read low 0.991 | S. cerevisiae deletion strains, locus YOR265W, strain rbl2, active compounds read low 0.998 | S. cerevisiae deletion strains, locus YOR270C, strain vph1, active compounds read low 0.964 | S. cerevisiae deletion strains, locus YOR290C, strain snf2, active compounds read low 1 | S. cerevisiae deletion strains, locus YOR316C, strain cot1, active compounds read low 0.996 | S. cerevisiae deletion strains, locus YPL051W, strain arl3, active compounds read low 0.981 | S. cerevisiae deletion strains, locus YPL055C, strain LGE1, active compounds read low 1.07 | S. cerevisiae deletion strains, locus YPL078C, strain atp4, active compounds read low 0.949 | S. cerevisiae deletion strains, locus YPL106C, strain sse1, active compounds read low 1.03 | S. cerevisiae deletion strains, locus YPL240C, strain hsp82, active compounds read low 0.988 | S. cerevisiae deletion strains, locus YPL241C, strain CIN2, active compounds read low 1.01 | S. cerevisiae deletion strains, locus YPL256C, strain CLN2, active compounds read low 0.988 | S. cerevisiae deletion strains, locus YPR119W, strain clb2, active compounds read low 0.995 | S. cerevisiae deletion strains, locus YPR141C, strain kar3, active compounds read low 1 | S. cerevisiae deletion strains, locus YPR163C, strain tif3, active compounds read low 0.989 | S. cerevisiae deletion strains, locus YPR167C, strain met16, active compounds read low 0.995 | S. cerevisiae deletion strains, strain wtn01, active compounds read low 0.986 | S. cerevisiae strains, strain wild type, active compounds read low 1.01
